HT1080 IDH1KD tx – toxicity to HT-1080 IDH1 knockdown cells (counter line); HT-1080 IDH1 knockdown viability, ATP luminescence, 48 h; Potency, µM (highest dose often 46.1 µM), for inactives: top-dose activity, negative = toxicity, usual class: cytotoxic; 360,000 compounds, 2% hits;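 further: potency means the concentration at half of the fitted maximal effect; 0% = DMSO wells and -100% = cell-free medium wells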
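Cytotoxicity counter-line: IDH1KD HT-1080, 48 h, CellTiter-Glo. Curves classed by r2, magnitude and activity.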
IL1B secr inh – blocks inflammasome-driven IL-1 beta release; AID 743279; THP-1 LPS/ATP IL-1B secretion, AlphaLISA, 16 h; hits give low values; 360,000 compounds, 4.7% hits; activity change, % at 57.5 µM; in the data active means activity change below about -50%; inconclusive means mostly about -30% to -49%
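Secreted IL-1B measured by AlphaLISA bead assay after 16 h compound exposure of THP-1 cells; compounds (final up to 57.5 uM) added 1 h before LPS (250 ng/mL) and ATP (1.25 mM) stimulation; lower signal means less secretion.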
HT1080NT lethal – kills 2HG-producing HT-1080-NT fibrosarcoma cells | Potency, µM (titrated, usually from 46.1 µM), for inactives: top-dose activity, negative = less viability, actives largely listed as cytotoxic | HT-1080-NT fibrosarcoma viability, CellTiter-Glo ATP luminescence, 48 h | AID 686970 | 360,000 compounds, 1.6% hits;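 further: NT is the 2HG producing partner of a matched IDH1 knockdown line; potency means the concentration at half of the fitted maximal effect; 0% = DMSO-treated cells and -100% = media-only wells without cells; nearly all actives have a fitted effect of over 55% in size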
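HT-1080-NT fibrosarcoma cells (2HG-overproducing), 750 cells/well in RPMI with 5% FBS, dosed after 2 h and incubated 48 h at 37C. CellTiter-Glo luminescence normalized to DMSO and no-cell wells; concentration-response curves fitted and classed.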
ELG1 DNA repair – blocks ELG1-dependent DNA repair in HEK293T cells. HEK293T ELG1-luciferase reporter, luminescence, 16 h; DNA damage induced by 5-fluorouridine. Potency, µM (doses to about 46.1 µM), for the others: top-dose activity change, negative = inhibition, usual class: inhibitors. 330,000 compounds, 2.3% hits; further: potency means the concentration at half of the fitted maximal effect; nearly all actives have a fitted effect of over 55% in size
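5-Fluorouridine DNA damage + compound/DMSO, 2,000 cells/well, 16 h, 37 °C/5% CO2. ONE-Glo, 30 min RT, luminescence. Readout = decrease in reporter signal.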
DT40 TDP1 CPT – DT40-hTDP1 cell growth loss with CPT | chicken DT40 Tdp1-/-;hTDP1 cells + 20 nM CPT, ATP luminescence, 48 h | Potency, µM (top dose mostly 46.2 µM), for the others: top-dose activity change, negative = growth inhibition, usual class: inhibitors | 420,000 compounds, 12% hits | AID 686979; further: potency means the concentration at half of the fitted maximal effect; nearly all actives have a fitted effect of over 55% in size
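Chicken DT40 Tdp1-/- cells stably complemented with human TDP1 were seeded at 400 cells/well in medium containing 20 nM camptothecin, exposed to pin-transferred compounds, and grown at 37 °C for at least 48 hr. Viability was read as ATP luminescence.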
DT40 TDP1 no CPT – qHTS for Inhibitors of human tyrosyl-DNA phosphodiesterase 1 (TDP1): qHTS in cells in absence of CPT; DT40 Tdp1-/- hTDP1 cells, no CPT, ATP luminescence, 48 h; Potency, µM (highest dose often 46.2 µM), for the others: at the highest dose activity change, negative = growth inhibition, hits mostly inhibitors; 420,000 compounds, 15% hits; AID 686978, 2013; further: potency means the concentration at half of the fitted maximal effect; nearly all actives have a fitted effect of over 55% in size
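Luminescent ATP content (CellTiter-Glo) served as the growth readout. Knockout chicken DT40 cells expressing human TDP1 were exposed to compounds without camptothecin for a minimum 48 hr at 37 °C.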
An asterisk follows results filed as active; ? = inconclusive; / = not tested or not shown; ! = not active in a repeat; [ ] = dose if it differs, or a comment. Hits are enriched below; roughly 19% of the tested compounds scored in any of these assays. Unless noted, the call rests on the fitted dose curve; in most records, active means well fitted curve in the direction sought with a large enough effect; inconclusive means small, poorly fitted or top-dose-only effect, or another doubt; inactive means no such curve, though single readings can be large; an effect the other way counts as inactive or inconclusive. Unless noted, on the % scale 0 is the no-effect control and ±100 the full control effect.

SMILES	HT1080 IDH1KD tx	IL1B secr inh	HT1080NT lethal	ELG1 DNA repair	DT40 TDP1 CPT	DT40 TDP1 no CPT
Cc1cc(-c2ccc(S(=O)(=O)NCc3ccc(F)cc3)cc2)on1	-3%	-4	-1%	2%	?	-10%
CCOc1ccc(/C=N/NC(=O)c2cc(-c3cccn3C)n[nH]2)cc1	-4%	-59*	-4%	-13%	-19%	?
COc1ccc(-n2ncc3c(NCCN4CCOCC4)ncnc32)cc1	9%	7	9%	?	-6%	-3%
CC(C)c1nnc(N2C(=O)c3oc4ccccc4c(=O)c3C2c2cccc(O)c2)s1 (stereo unspecified)	/	/	/	/	5%	-1%
O=C(CN1CCN(c2ccccn2)CC1)Nc1ccccc1	21%	-19	14%	5%	-9%	-6%
CC(C)N1CCc2c(sc(NC(=O)c3ccc(S(=O)(=O)N4CCc5ccccc54)cc3)c2C(N)=O)C1	21µM*	19	?	-10%	23µM*	?
Cc1onc(-c2ccccc2)c1C(=O)N1CCN(c2ccccn2)CC1	10%	16	1%	5%	-20%	18%
C=CC[C@H](CC(=O)OC(C)(C)C)C(=O)OC[C@H]1CCCN1C(=O)[C@H](CC=C)CC(=O)NCCO	8%	-1	9%	7%	-2%	-15%
O=C(Nc1ccccc1-c1ccccc1)C1CCCC1	?	12	?	-5%	6.5µM*	6.5µM*
S=C(NC1CC2CCC1C2)N1CCN(c2cccc(Cl)c2)CC1 (stereo unspecified)	-12%	-9	?	?	?	?
CCOc1cccc(-c2nnc3n2N=C(c2cc(OC)ccc2OC)CS3)c1	-29%	-25	-30%	5.2µM*	?	8.2µM*
O=C(Nc1ccccc1O)c1cc(S(=O)(=O)N2CCOCC2)ccc1Cl	5%[9.24 µM]	-9	6%	-1%	-2%	?
CCOc1ccc(CCN2C(=S)N([C@@H](CC(C)C)CN3CCC[C@@H]3CN3C(=S)NC[C@@H]3Cc3ccccc3)C[C@@H]2Cc2ccc(O)cc2)cc1	?	-65*	?	/	15µM*	13µM*
CCC1(C2CCN(C(=O)c3ccccc3C(C)=O)CC2)NC(=O)N(CCc2scnc2C)C1=O (stereo unspecified)	/	/	/	/	8%	-11%
COc1cc(NC(=O)CSCc2cnn(-c3ccccc3)c2-n2cccc2)cc(OC)c1	-22%	-9	-4%	?	?	15µM*
Cc1ccccc1C1=Nn2c(nnc2-c2ccco2)SC1	1%	24	9%	?	-27%	2%
Cc1c(C(=O)N/N=C/c2ccc(Cl)cc2)[nH]c2ccc(Cl)cc12	3.3µM*	56	5.8µM*	1%	0.82µM*	0.92µM*
O=C(c1ccc(COc2ccc(Cl)cc2)cc1)N1CCCCC1	-9%	-63*	-7%	?	?	?
O=C(NNC(=O)c1cc(Cl)ccc1O)c1cccc(S(=O)(=O)N2CCOCC2)c1	?	45	-22%	9%	?	?
CCCCN(C(=O)COc1ccc(F)cc1)c1c(N)n(CC(C)C)c(=O)[nH]c1=O	10%	-14	4%	/	-3%	-19%
COc1ccccc1C(=O)NC(CCSC)C(=O)NCCCn1nc(C)cc1C (stereo unspecified)	-4%	-2	-1%	19%	-6%	-6%
COc1cc(OC)c(NC(=O)CN(C)S(=O)(=O)c2ccc3[nH]c(=O)oc3c2)cc1Cl	0%	22	13%	12%	1%	10%
Cc1ccc2cc(CN(Cc3ccco3)C(=O)C3CCCCC3)c(=O)[nH]c2c1C	19%	-7	8%	?	?	?
Cc1ccn2c(NC(=O)C(C)(C)Oc3ccc(Cl)cc3)c(-c3cccs3)nc2c1	?	?	?	?	?	18µM*
COc1ccccc1C1CC(c2ccc(Br)cc2)=NN1C(=O)c1cccnc1 (stereo unspecified)	15µM*	-52*	?	?	16µM*	16µM*
SMILES	HT1080 IDH1KD tx	IL1B secr inh	HT1080NT lethal	ELG1 DNA repair	DT40 TDP1 CPT	DT40 TDP1 no CPT
CCc1nnc(NC(=O)c2nc(S(=O)(=O)Cc3cccc(C)c3)ncc2Cl)s1	10µM*	-102*	23µM*	?	5.8µM*	5.2µM*!
O=C(Nc1cnn(Cc2ccc(F)cc2)c1)C(c1ccccc1)c1ccccc1	?	-6	?	?	?	21µM*
CCOC(=O)c1c(S(=O)(=O)N2CCC(C(=O)Nc3ccc(OCC)cc3)CC2)c(C)n(C)c1C	/	/	/	/	-8%	-6%
CCNC(=S)N1CCN(c2ccccn2)CC1	17%	-13	20%	13%	26%	-23%
CNC(=O)c1cc(S(=O)(=O)NC2CCCCCC2)ccc1C	9%	32	15%	-2%	?	-1%
Cc1ccc(C(=S)NCS(=O)(=O)c2ccc(C)cc2)cc1	?	-3	?	5%	13µM*	13µM*
CC1(Cc2cc(Cl)ccc2C(F)(F)F)C(=O)Nc2ccc(S(=O)(=O)NC3CCCCC3)cc21 (stereo unspecified)	?	-21	?	/	26µM*	?
COc1ccccc1NS(=O)(=O)c1ccc(O)c(NC(=S)NCC2CCCO2)c1 (stereo unspecified)	-1%	55	9%	-12%	?	-19%
O=C(NCc1ccc(F)cc1)C(=O)NCC1CCCN1S(=O)(=O)c1ccccc1 (stereo unspecified)	-16%	-21	-4%	?	-27%	?
COc1ccc(CNc2ccc3c(c2)CCC3)cc1Br	0%	13	-7%	?	-12%	0%
CCOC(=O)c1cc2c(ccn2C)n1CC(=O)N1CCC(Cc2ccccc2)CC1	-13%	-74*	0%	?	23µM*	18µM*
COc1ccc(Nc2nc(N3CCOCC3)nc(N3CCOCC3)n2)c(OC)c1	-5%	0	-3%	?	?	-8%
Cc1nc2ccccc2n1Cc1ccc(Cl)cc1	?	-14	?	23%	10µM*!	7.3µM*
CCCC(=O)NC(c1ccccc1)c1ccc2cccnc2c1O (stereo unspecified)	?	176	-23%	?	3.7µM*	1.5µM*

Source: PubChem BioAssay (National Center for Advancing Translational Sciences (NCATS))
